Shiga toxin inh: blocks Shiga toxin action in Vero cells. actives 9.2% (n = 290,000). Vero cells, Shiga toxin protein synthesis inhibition reporter. inhibition, % at 38.7 µM. AID 2315; in the data active means inhibition mostly above about 28%, no sharp cut-off; inactive means mostly below about 43%; further: 0% is about no effect
LmPK inhibitor: LmPK (Leishmania mexicana) enzyme inhibition; Q27686; purified LmPK, Kinase-Glo ATP luminescence, 1 h; Potency, µM (titrated, usually from 57.5 µM), for inactives: top-dose activity change, negative = inhibition, actives largely listed as inhibitors; actives 0.37% (n = 290,000); AID 1721; further: potency means the concentration at half of the fitted maximal effect; on the % scale 0 is the no-effect control and ±100 the full control effect
Target sequence (Q27686 whole entry, looked up): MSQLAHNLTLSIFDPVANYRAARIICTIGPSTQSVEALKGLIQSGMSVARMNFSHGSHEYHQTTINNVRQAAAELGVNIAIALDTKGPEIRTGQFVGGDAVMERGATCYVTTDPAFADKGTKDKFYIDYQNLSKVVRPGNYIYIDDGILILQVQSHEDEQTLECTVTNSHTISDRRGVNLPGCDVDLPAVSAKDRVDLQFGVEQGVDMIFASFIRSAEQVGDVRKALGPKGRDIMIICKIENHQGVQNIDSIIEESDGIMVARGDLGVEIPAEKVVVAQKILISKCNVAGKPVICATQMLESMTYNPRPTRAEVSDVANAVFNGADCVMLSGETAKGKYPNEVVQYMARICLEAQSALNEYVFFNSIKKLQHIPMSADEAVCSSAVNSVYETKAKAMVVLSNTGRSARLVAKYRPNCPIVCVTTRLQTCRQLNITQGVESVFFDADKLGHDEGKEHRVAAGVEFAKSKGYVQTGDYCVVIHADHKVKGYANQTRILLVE
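ATP generated from ADP (0.1 mM) and PEP (0.5 mM) by 0.1 nM LmPK over 1 h at room temperature (pH 7.2 imidazole buffer) was detected by coupled luciferase luminescence. Values were normalized to uninhibited and no-enzyme wells.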
Giardia FBPA inh: inhibitors of Giardia lamblia fructose-1,6-bisphosphate aldolase; actives 0.71% (n = 290,000); purified Giardia FBPA; AID 2451; Potency, µM (titrated, usually from 59.6 µM), for the others: top-dose activity, negative = inhibition, usual class: inhibitors; further: potency means the concentration at half of the fitted maximal effect; on the % scale 0 is the no-effect control and ±100 the full control effect; nearly all actives have a fitted effect of over 55% in size
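Giardia FBPA (40 nM reagent) was preincubated 10 min at RT with compound (up to 57.5 uM final), then substrate plus GAPDH/TPI/NAD/arsenate coupling system with diaphorase/resazurin was added; resorufin fluorescence (525/598 nm) was read after 20 min.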
CHX counter: counter-screen hit for Shiga toxin inhibitors, cycloheximide; actives 12% (n = 300,000); max response, %; cell reporter, cycloheximide protein synthesis inhibition counterscreen; in the data active means max response mostly above about 13%, no sharp cut-off; inactive means mostly below about 14%; further: read at 38.3 µM for the half of the compounds with a filed dose; 0% is about no effect
RE007 growth inh: less growth of the S. pombe RE007 Vpr strain; actives 0.21% (n = 360,000); Potency, µM (top dose mostly 92.2 µM), for the others: at the top dose activity change, negative = less growth, actives largely listed as inhibitors; AID 651644; S. pombe RE007 Vpr strain, BacTiter-Glo ATP luminescence, 24 h; active means well fitted falling curve with a large enough effect; inconclusive means small, poorly fitted or top-dose-only effect; inactive means no such curve, though single readings can be large or run the other way; further: potency means the concentration at half of the fitted maximal effect; on the % scale 0 is the no-effect control and ±100 the full control effect; nearly all actives have a fitted effect of over 50% in size
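Fission yeast strain RE007, carrying one chromosomally integrated HIV-1 vpr copy, was seeded at OD 0.01 in PMG+AL medium with 23 nL pinned compound. After 24 h at 30 °C and 99% humidity, viability was read by BacTiter-Glo luminescence.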
TbPYK inhibitor: T. brucei pyruvate kinase inhibition | Q57TT1 | TbPYK enzyme, Kinase-Glo Plus ATP luminescence, 45 min | Potency, µM (highest dose often 76.8 µM), inactives show top-dose activity, negative = inhibition, hits mostly inhibitors | actives 0.12% (n = 410,000); further: potency means the concentration at half of the fitted maximal effect; on the % scale 0 is the no-effect control and ±100 the full control effect; nearly all actives have a fitted effect of over 50% in size
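ADP (130 uM final) triggers the TbPYK reaction after compound addition; incubation is 45 min at room temperature. Kinase-Glo Plus is then added and luminescence imaged. Normalized data are fitted to concentration-effect curves.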
* hit, by the source's call; ? = inconclusive; . = not tested or not shown; + = active, no number; ! = not confirmed by another sample; [ ] = dose if it differs, or a comment. The full list was thinned out, with hits kept by preference. Unless noted, the call rests on the fitted dose curve; in most records, active means well fitted curve in the direction sought with a large enough effect; inconclusive means small, poorly fitted or top-dose-only effect, or another doubt; inactive means no such curve, though single readings can be large; an effect the other way counts as inactive or inconclusive.

SMILES | Shiga toxin inh | LmPK inhibitor | Giardia FBPA inh | CHX counter | RE007 growth inh | TbPYK inhibitor
Cc1cc(NCc2ccccc2)nc(-c2ccccc2O)n1 | 25.1 | 1.3% | -0.1% | 29.2 | -4.6% | 0.4%
CCSC1(SCC)N=C(N)C2(C#N)C(c3ccccc3)NC(C)=C(C)C12C#N (configuration not stated) | -22.5 | 2.2% | -0.3% | -0.4 | 56.2µM* | -2.6%
CC(=O)NC(CCC(N)=O)C(=O)O (configuration not stated) | . | . | . | . | . | 3.0%
O=C(OCc1nnc(-c2ccccc2)o1)c1ccc2c(c1)OCO2 | 23.1 | -3.6% | -0.2% | 14.9 | ? | 3.7%
COC(=O)c1ccc(N/C=C\C(=O)c2ccc3c(c2)OCO3)cc1 | 56.6* | 1.0% | 12.5% | 17.8* | -21.7% | 1.8%
CC(C)(C)OC(=O)N1CCC(c2c(C(=O)N3CCN(c4ccc(Cl)cc4)CC3)cnn2-c2ccc(F)cc2F)CC1 | . | . | . | . | . | -1.6%[15.4 µM]
O=C(CCCn1c(=O)[nH]c2ccsc2c1=O)N1CCN(c2cccc(C(F)(F)F)c2)CC1 | . | . | . | . | . | -5.8%
CC(C)(C)NC(=S)NCCc1ccccc1 | 74.8* | -2.2% | 0.3% | 30.5* | -5.2% | -3.3%
CC(=O)c1ccc2c(c1)C1C=CCC1C(C(=O)O)N2 (configuration not stated) | -2.0 | -20.0% | 0.2% | 5.1 | -0.8% | -20.2%
CCC(=Nc1ccc(N)cc1)C1=C(O)C(C(=O)OC)C(C)(C)CC1=O (configuration not stated) | 27.1 | -10.6% | 1.12µM* | -4.0 | 0.6% | 6.2%
Cc1ccc(C(O)(C(=O)NNc2ccc3ccccc3n2)c2ccc(C)cc2)cc1 | -3.4 | 3.5% | 16.6% | 13.0*! | 4.8% | -5.2%
c1csc(-c2nc(-c3ccc(-c4ccon4)s3)no2)c1 | 65.4* | -9.0% | 1.7% | 56.1* | -6.2% | 2.1%
COc1cccc(CNC(=O)c2ccc(-c3nc(COc4ccccc4)c(C)o3)cc2)c1 | . | . | . | . | . | -4.6%
CCOc1ccc(NC(=O)C(c2ccccn2)N(C(=O)CCl)c2ccc(OC)cc2)cc1 (configuration not stated) | 76.8* | 2.6% | 7.06µM* | 54.9* | -15.2% | -17.8%
Cc1ccc(-c2c(C(=O)NCCc3ccccc3)oc(=O)c3ccccc23)cc1 | -5.7 | . | . | 1.8 | . | -17.1%
O=C(O)C1CCCCC1C(=O)Nc1ccc(F)c(F)c1 (configuration not stated) | 15.9 | -1.0% | 11.2% | -3.2 | 10.0% | 43.6%
CCCN(CCC)CCCNC(=O)C1CCN(S(=O)(=O)CC)CC1 | . | . | . | . | . | 2.6%
O=S(=O)(Nc1c(S(=O)(=O)c2ccccc2)c2nc3ccccc3nc2n1C1CCCCC1)c1ccccc1 | -9.5 | 2.3% | ? | 1.0 | ? | 0.1%
COc1ccc2c(c1)CCC1C2=NN(/C(C)=C/C(C)=O)C1c1cccc(F)c1 (configuration not stated) | 47.3* | -1.2% | -28.1% | 31.5* | 1.8% | -9.9%
C/C=C/c1ccc(OCCSc2nc(C)cc(=O)[nH]2)c(OC)c1 | 77.0* | 2.2% | -4.0% | 23.7* | 12.5% | 0.0%
Cc1nc2c(c(C)c1CCC(=O)Nc1cccc(C(F)(F)F)c1)c(=O)n(C)c(=O)n2C | . | . | . | . | . | 5.6%
CCCn1c(C)cc(/C=C(\C#N)C(=O)OCC(=O)NC(=O)NCC)c1C | 17.6 | -0.3% | 5.0% | 5.8 | -14.1% | 3.1%
COc1ccc(NC(=O)CC2C(=O)N(c3cccc(OC)c3)C(=O)N2CCC2=CCCCC2)cc1 (configuration not stated) | . | . | . | . | . | 7.3%
CCN=C1NN=C(c2cc(C)n(CCc3ccccc3)c2C)CS1 | 62.2* | 3.5% | -27.1% | 32.1* | -4.1% | -17.1%
CCOCCCNC(=O)/C=C1\Sc2ccccc2N(Cc2ccccc2F)C1=O | 130.6* | 7.9% | 1.0% | 31.9* | 3.7% | -6.7%
SMILES | Shiga toxin inh | LmPK inhibitor | Giardia FBPA inh | CHX counter | RE007 growth inh | TbPYK inhibitor
Cc1ccc(C)c(-c2ccc(=O)n(C(C)C(=O)Nc3ccccc3C(F)(F)F)n2)c1 (configuration not stated) | . | . | . | . | . | -4.2%
COc1ccc(S(=O)(=O)c2c(Nc3c(C)cccc3C)sc(C(=O)c3ccc(F)cc3)c2N)cc1 | . | . | . | . | . | 0.0%
CCCSCCCNC(=O)C1CCN(C(=O)c2cnn(-c3ccccc3)c2-n2cccc2)CC1 | . | . | . | . | . | 1.1%
COc1ccc2nc(NS(=O)(=O)c3ccc(NC(C)=O)cc3)sc2c1 | -15.8 | 0.9% | 10.6% | -4.2 | 11.4% | -9.2%
Nc1ccc(-c2nc3cc(N)ccc3o2)cc1 | 37.8* | -1.7% | 2.7% | 38.2* | -17.6% | -2.2%
CCC(C)NC(=O)CSc1nc2cc3c(cc2c(=O)n1CCCC(=O)NCc1ccc2c(c1)OCO2)OCO3 (configuration not stated) | . | . | . | . | . | -4.4%
COc1cccc(OC)c1C1=CC(=O)C[C@H](c2ccc3c(c2)OCO3)C1 | . | . | . | . | 25.4% | -4.4%
CSc1ccc(CCNC(=O)CCCn2c(=O)c3cccn3c3ccccc32)cc1 | . | . | . | . | . | -3.9%
C=CCn1c(SCC(=O)c2cc(C)n(Cc3cccs3)c2C)nnc1-c1ccncc1 | -7.3 | -4.7% | -21.9% | 6.9 | 1.9% | -4.2%
CC(C)c1ccc(NC(=O)C2CSC3(C)CCC(=O)N23)cc1 (configuration not stated) | -5.2 | 0.7% | . | -3.1 | -10.8% | 1.6%
Cc1ccc(C(=O)C(c2ccccc2)N2Cc3ccccc3C2=N)cc1 (configuration not stated) | 11.3 | 0.2% | ? | 1.8 | 12.9% | -0.8%
CCc1cc(-c2n[nH]c(=S)n2-c2cccc(C)c2)cs1 | -22.7 | 4.47µM* | 8.5% | 11.7 | 4.8% | 11.2µM*
Cc1nn(-c2ccccc2)c(C)c1C(=O)OCC(=O)Nc1ccccc1 | . | . | . | . | -20.1% | 3.3%
COc1ccc(S(=O)(=O)N2CCCCC2)cc1NC(=O)c1ccc2ccccc2n1 | -6.6 | 1.7% | -2.1% | 13.6 | -10.2% | 4.7%
CC[N+]1(C)CCC(O)(c2ccc(OC)cc2)C(C(=O)c2ccc(OC)cc2)C1 (configuration not stated) | . | . | . | . | 39.8µM* | -11.2%
COc1ccc(Cl)cc1NC(=O)Nc1cc(C)on1 | 60.9* | -7.3% | . | 36.3* | 6.4% | 10.7%
COC(=O)c1c(NC(=O)c2cccs2)sc2c1CCC(C)C2 (configuration not stated) | 34.5 | -2.0% | -10.2% | -3.3 | -16.7% | 7.6%
CC1CCCN(C(=O)c2cc3c(=O)n4ccccc4nc3s2)C1 (configuration not stated) | 78.1* | 1.2% | 12.3% | 34.3* | 3.4% | 0.9%
O=C(O)c1ccc(N/N=C/c2ccc(-c3ccccc3Cl)o2)cc1 | 99.7* | 5.5% | 3.1% | 50.4* | ? | -1.1%
CC(=O)c1ccc(-c2c(C)cc3oc(=O)cc(-c4ccccc4)c3c2C)cc1 | + | . | 5.2%[89.2 µM] | 29.5* | -12.5% | 0.0%
CC(C)CCNC(=O)c1ccc2c(c1)ncn2C1CCCC1 | 124.5* | -1.6% | 3.5% | 34.3* | 0.3% | 1.8%
C/C(=N/NC(=O)c1ccc(Cl)cc1Cl)c1cccnc1 | 24.8 | -3.1% | 4.5% | 29.4* | -13.6% | 7.2%
O=C(CCNc1cccc(F)c1)c1cc2ccccc2o1 | 36.0 | -11.8% | -9.1% | 43.8* | 4.4% | -1.4%

Compound activity as filed in PubChem BioAssay.
